The values that follow come from PubChem BioAssay (NCATS).

The nature of assay [1]: Primary qHTS for inhibitors of nuclear receptor binding SET domain protein 2 (NSD2) in an RCH-ACV wild type WT cells (2C) (AID 1645877). For activity change, negative = cell killing: % is set by controls: 0 for no effect and ±100 for the full control effect. Note: nearly all actives have a fitted effect of over 70% in size. Note: potency is the fitted concentration of half-maximal effect. In general terms: qHTS replaces the single test concentration by a dilution series.
Assay [2] has as its target Glutathione peroxidase 1 (Homo sapiens) (UniProt P07203). As to the kind of experiment: Primary qHTS Assay for Inhibitors of Recombinant Selenoprotein Glutathione Peroxidase 1 (GPX1) (AID 1845191). For activity, negative = inhibition: % is set by controls: 0 for no effect and ±100 for the full control effect. Note: nearly all actives have a fitted effect of over 65% in size. In a few lines: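 GR-coupled assay: compounds preincubated 30 min at room temperature with GPX1, then reaction started with CHP; final 10 nM GPX1, 1 mM GSH, 0.5 mM CHP, 0.5 mM NADPH, 100 nM GR, 0.01% BSA, pH 7.5 Tris buffer. NADPH fluorescence (340/450 nm) read at 0 and 15 min.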

Assay [3] deals with Phospholipid hydroperoxide glutathione peroxidase GPX4 (Homo sapiens) (UniProt P36969). Nature of the assay: Primary qHTS Assay for Inhibitors of Recombinant Selenoprotein Glutathione Peroxidase 4 (GPX4) (AID 1845192). For activity change, negative = inhibition: series mostly up to about 50 µM; % is set by controls: 0 for no effect and ±100 for the full control effect. Note: nearly all actives have a fitted effect of over 65% in size. The procedure, abridged:
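GR-coupled assay: recombinant GPX4 preincubated 30 min with compound at room temperature; final 200 nM GPX4, 1 mM GSH, 0.5 mM cumene hydroperoxide, 0.5 mM NADPH, 100 nM GR, 0.01% BSA, pH 7.5 Tris. NADPH fluorescence (340/450 nm) read at 0 and 15 min.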

In assay [4] the target is Luciferin 4-monooxygenase (Photinus pyralis) (UniProt P08659). Nature of the assay: Primary firefly luciferase (FLuc) qHTS assay for identification of artifact compounds. (AID 1845220).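 For activity change, negative = inhibition: series mostly up to about 54 µM; plate controls were DMSO vehicle for no effect and no enzyme for full effect.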 Note: nearly all actives have a fitted effect of over 60% in size. The procedure, abridged: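 D-luciferin and ATP (10 uM each, final) in Tris acetate buffer pH 7.6 were incubated with compounds for 15 min at room temperature. The reaction was started with 10 nM Photinus pyralis luciferase and luminescence read after 5 min. Percent inhibition was fitted to a 4-parameter Hill equation.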

Assay [5] is described as follows: Primary fluorescence-based thiol-reactive (MSTI) qHTS assay for identification of artifact compounds. (AID 1845221).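 For activity change, negative = thiol reactive: series mostly up to about 54 µM; thiol-reactive compounds lower the probe fluorescence signal.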 Note: nearly all actives have a fitted effect of over 65% in size. Note: potency is the fitted concentration of half-maximal effect. The procedure, abridged: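 Reactivity toward the thiol probe MSTI (4 uM) is scored by fluorescence at Ex/Em 525/598 nm after 1 h at room temperature. Acetyl-MSTI and MSTI define the activity scale.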
For assay [6], the system named is Nanoluciferase (engineered Oplophorus gracilirostris luciferase). Nature of the assay: Primary Nanoluciferase (NLuc) qHTS assay for identification of artifact compounds. (AID 1845222).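 Note: series mostly up to about 54 µM; 0% = DMSO and -100% = no enzyme.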 The procedure, abridged: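 Diluted conditioned medium from NLuc-expressing S16 cells treated with compounds for 15 min at room temperature, then Nano-Glo substrate added; luminescence read after 5 min. Percent inhibition versus no-enzyme and DMSO controls fitted to 4-parameter Hill equation.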

A short description of assay [7]: Primary redox qHTS assay for identification of artifact compounds. (AID 1845223).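 Note: 0% = DMSO and 100% = reference compound.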 The procedure, abridged:
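Amplex Red (25 uM) and HRP (250 mU/mL) in HBSS, with compounds for 15 min, then 250 uM DTT for 30 min, room temperature, dark. Fluorescence 525/598 nm read; normalized to DMSO and 10 uM DA3003; Hill fit.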

Molecules are shown by their SMILES. Values without a mark were called inactive. Inconclusive results are not listed. Calls of active or inactive are those of the source. Calls come from the whole dose curve; as a rule, active = well fitted curve in the direction sought with a large enough effect; inconclusive = small, poorly fitted or top-dose-only effect, or another doubt; inactive = no such curve, though single readings can be large; an effect the other way counts as inactive or inconclusive.

Glutathione peroxidase 1 (Homo sapiens), sequence (P07203 whole entry, looked up): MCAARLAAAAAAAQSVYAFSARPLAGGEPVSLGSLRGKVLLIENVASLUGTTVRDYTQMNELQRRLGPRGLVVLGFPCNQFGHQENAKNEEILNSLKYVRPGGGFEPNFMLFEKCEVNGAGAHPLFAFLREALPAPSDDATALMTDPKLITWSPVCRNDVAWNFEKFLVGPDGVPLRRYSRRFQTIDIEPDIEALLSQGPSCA
Phospholipid hydroperoxide glutathione peroxidase GPX4 (Homo sapiens), sequence (P36969 whole entry, looked up): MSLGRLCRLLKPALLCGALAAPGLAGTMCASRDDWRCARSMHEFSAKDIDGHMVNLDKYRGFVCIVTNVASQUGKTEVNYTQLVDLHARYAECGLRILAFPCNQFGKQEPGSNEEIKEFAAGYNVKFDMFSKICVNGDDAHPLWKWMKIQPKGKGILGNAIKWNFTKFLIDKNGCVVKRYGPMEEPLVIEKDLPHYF

Take `CC(=O)N[C@@H](C(=O)O[C@H]1CCC(C)(C)[C@@H]2CCC3=C(COC3=O)[C@@]12C)C(C)C`: the Potency result in assay [1], in assay [2], in assay [3], in assay [4], in assay [5] and in assay [6] was “inactive” throughout. Besides, in assay [7], the Potency entry was “inactive”.
`NCc1ccc(Nc2ncc(F)c(Nc3ccccc3)n2)cc1`: the Potency in assay [1] is 4.09 µM (active). The Potency result in assay [2], in assay [3], in assay [4], in assay [5], in assay [6] and in assay [7] was “inactive” in each case.
`Cc1nc(NC(=O)N2CCCC2C(N)=O)sc1-c1csc(C(C)(C)C)n1` (stereo not drawn): in assay [1], the Potency was 4.09 µM (active). The Potency result in assay [2], in assay [3], in assay [4], in assay [5], in assay [6] and in assay [7] was “inactive” throughout.
Consider `CC1(C)C[C@H](O)C[C@@]2(C)OC(=O)C=C12`, for which the Potency result in assay [1], in assay [2], in assay [3], in assay [4], in assay [6] and in assay [7] was “inactive” each time. Besides, in assay [5], the Potency was 39.8 µM (active).
`O=C(c1cn(Cc2cncn2Cc2ccc(Br)cc2)cc1-c1cccc2ccccc12)N1CCOCC1`: the Potency in assay [1] was 1.15 µM (active). Besides, the Potency entry in assay [2], in assay [3], in assay [4], in assay [5], in assay [6] and in assay [7] was “inactive” in each case.
As to `CC1(C(=O)O)CCCC2(C)C3=CCC4CC3(CCC12)CC4CO` (stereo not drawn), the Potency result in assay [1], in assay [2], in assay [3], in assay [4], in assay [5] and in assay [6] was “inactive” throughout. For the same compound, in assay [7], the Potency result was “inactive”.
Regarding `COc1cc(/C=C/C=O)cc(OC)c1O[C@@H]1O[C@H](CO)[C@@H](O)[C@H](O)[C@H]1O`, the Potency entry in assay [1], in assay [2], in assay [3], in assay [4], in assay [6] and in assay [7] was “inactive” throughout. Also, the Potency in assay [5] was 14.7 µM (active).
For the compound `C[C@]12C=C[C@@]3(CCC4[C@](C)(CO)CCC[C@@]4(C)C3CC1)C2` (stereo partly drawn), the Potency entry in assay [1], in assay [2], in assay [3], in assay [4], in assay [5] and in assay [6] was “inactive” in each case. For the same compound, in assay [7], the Potency result is “inactive”.
On to `Cn1c(=O)n(-c2ccc(C(C)(C)C#N)cc2)c2c3cc(C#Cc4cccnc4)ccc3ncc21`, for which, in assay [1], the Potency is 0.0142 µM (active). Further, the Potency result in assay [2], in assay [3], in assay [4], in assay [5], in assay [6] and in assay [7] was “inactive” throughout.
With `C=C[C@@H]1[C@H](O[C@@H]2O[C@H](CO)[C@@H](O)[C@H](O)[C@H]2O)OC=C(C(=O)O)[C@H]1CCOC(=O)/C=C/c1ccc(O)c(O)c1`, the Potency entry in assay [1], in assay [2], in assay [3], in assay [4], in assay [6] and in assay [7] was “inactive” throughout. Besides, in assay [5], the Potency was 1.3 µM (active).
Consider `CC1(C)C2CC(OC3OC(COC4OCC(O)(CO)C4O)C(O)C(O)C3O)C1(C)CC2O` (stereo not drawn), for which the Potency entry in assay [1], in assay [2], in assay [3], in assay [4], in assay [5] and in assay [6] was “inactive” each time. In addition, the Potency entry in assay [7] is “inactive”.
For `CC1(C)CC[C@]2(C(=O)O[C@@H]3O[C@H](CO)[C@@H](O)[C@H](O)[C@H]3O)CC[C@]3(C)C(=CCC4[C@@]5(C)CC[C@H](O[C@@H]6O[C@H](C(=O)O)[C@@H](O)[C@H](O[C@@H]7O[C@H](CO)[C@H](O)[C@H](O)[C@H]7O)[C@H]6O)C(C)(C)C5CC[C@]43C)C2C1` (stereo partly drawn), the activity change, negative = cell killing in assay [1] is -15.1% [at 9.23 µM]. Also, the Potency entry in assay [2] and in assay [3] was “inactive” in each case. Besides, in assay [4], the activity change, negative = inhibition was -3.44% [at 11.6 µM]. Also, in assay [5], the activity change, negative = thiol reactive is 172% [at 11.5 µM]. The activity, negative = inhibition in assay [6] was 3.94% [at 11.6 µM]. In addition, the redox activity (% of DA3003) in assay [7] is 0.97% [at 11.5 µM].
With `C=C1CCC[C@]2(C)CC[C@@H](C(=C)C(=O)O)[C@H](O)[C@@H]12`, the Potency entry in assay [1], in assay [2], in assay [3], in assay [4], in assay [5] and in assay [6] was “inactive” throughout. The Potency result in assay [7] is “inactive”.
As to `C=C1C[C@]23C[C@H]1CC[C@H]2[C@@]12CC[C@H](O)[C@@](C)(C(=O)O1)[C@H]2[C@@H]3C(=O)O`, the Potency entry in assay [1], in assay [2], in assay [3], in assay [4], in assay [5] and in assay [6] was “inactive” in each case. Also, the Potency result in assay [7] is “inactive”.
As to `CC1OC(OC2C(CO)OC(OCC3OC(OC(=O)C45CCC(C)(C)CC4C4=CCC6C7(C)CCC(OC8OC(CO)C(O)C(OC9OC(CO)C(O)C(O)C9O)C8O)C(C)(C)C7CCC6(C)C4(C)CC5)C(O)C(O)C3O)C(O)C2O)C(O)C(O)C1OC1OC(CO)C(O)C(O)C1O` (stereo not drawn), in assay [1], the activity change, negative = cell killing was -10.4% [at 9.23 µM]. Also, the activity, negative = inhibition in assay [2] was -12.6% [at 9.52 µM]; in assay [6] it was 1.03% [at 11.6 µM]. For the same compound, the figures for the activity change, negative = inhibition in assay [3] and in assay [4] were -8.53% [at 9.73 µM] and -3.46% [at 11.6 µM], respectively. Besides, the activity change, negative = thiol reactive in assay [5] is 208% [at 11.5 µM]. In addition, in assay [7], the redox activity (% of DA3003) is 10.1% [at 11.5 µM].
On to `CC(=O)NC1=NN(C(C)=O)C(C)(c2ccccc2)S1` (stereo not drawn), for which the Potency in assay [1] was 4.09 µM (active). Besides, the Potency entry in assay [2], in assay [3], in assay [4], in assay [5], in assay [6] and in assay [7] was “inactive” each time.
Consider `COC1CC(O[C@H]2CC[C@@]3(C)C(CCC4C3[C@H](OC(C)=O)[C@@H](OC(=O)/C=C/c3ccccc3)[C@]3(C)C(C(C)=O)CC[C@]43O)C2)OC(C)C1OC1CC(OC)C(OC2CC(OC)C(OC3OC(C)C(OC4OC(CO)C(O)C(O)C4O)C(OC)C3O)C(C)O2)C(C)O1` (stereo partly drawn), for which, in assay [1], the activity change, negative = cell killing was -29.1% [at 9.23 µM]. Moreover, the outcome in assay [2] is “inactive [at 9.52 µM]”; in assay [4], “inactive [at 11.6 µM]”. In addition, in assay [3], the activity change, negative = inhibition was -9.21% [at 9.73 µM]. Further, the activity change, negative = thiol reactive in assay [5] was 2.39% [at 11.5 µM]. Moreover, the activity, negative = inhibition in assay [6] is -1.88% [at 11.6 µM]. For the same compound, the redox activity (% of DA3003) in assay [7] is -6.18% [at 11.5 µM].
`CCOc1ccc2nc(SCCN3CCOCC3)[nH]c2c1`: the Potency result in assay [1], in assay [2], in assay [3], in assay [4], in assay [5] and in assay [6] was “inactive” each time. The Potency result in assay [7] is “inactive”.
`C=C1C(=O)O[C@H]2C1[C@H](OC(=O)/C(=C/CO)COC(=O)/C(C)=C/CO)CC(=C)[C@@H]1CC(=O)[C@@H](C)[C@@H]12` (stereo partly drawn): the Potency in assay [1] is 1.78 µM (active). In addition, the Potency entry in assay [2], in assay [3], in assay [4], in assay [5], in assay [6] and in assay [7] was “inactive” throughout.
On to `COC(=O)C[C@H]1C(C)(C)[C@H](OC(C)=O)C2CC3=C4CC(=O)O[C@@H](c5ccoc5)[C@]4(C)CCC3[C@@]1(C)C2=O` (stereo partly drawn), for which the Potency result in assay [1], in assay [2], in assay [3], in assay [4], in assay [5] and in assay [6] was “inactive” throughout. For the same compound, the Potency entry in assay [7] is “inactive”.
With `CC1CCC2(C(=O)O)CCC3(C)C(=CCC4C5(C)CCC(O)C(C)(CO)C5CCC43C)C2C1(C)O` (stereo not drawn), the Potency entry in assay [1], in assay [2], in assay [3], in assay [4], in assay [5] and in assay [6] was “inactive” each time. In addition, the Potency entry in assay [7] was “inactive”.
`CC(=O)c1c(O)cc(O[C@@H]2O[C@H](CO)[C@@H](O)[C@H](O)[C@H]2O)cc1O`: the Potency entry in assay [1], in assay [2], in assay [3], in assay [4], in assay [6] and in assay [7] was “inactive” each time. Moreover, the Potency in assay [5] was 4.14 µM (active).
With `O=C1Nc2ccccc2C(O)(c2ccccc2)C1O` (stereo not drawn), the Potency entry in assay [1], in assay [2], in assay [3], in assay [4], in assay [5] and in assay [6] was “inactive” throughout. In addition, the Potency result in assay [7] was “inactive”.
Turning to `C=C1[C@H](OC(C)=O)[C@H]2[C@@H](OC(C)=O)[C@](C)(OC(C)=O)C[C@]2(OC(C)=O)C(=O)[C@H](C)/C=C/C(C)(C)C(=O)[C@H](OC(=O)C(C)CC)[C@H]1OC(C)=O` (stereo partly drawn), the Potency result in assay [1], in assay [2], in assay [3], in assay [4], in assay [5] and in assay [6] was “inactive” each time. Moreover, the Potency entry in assay [7] is “inactive”.
